Test results: PubChem BioAssay (EPA / NIEHS)
Several values for one entry are separate records, joined by “and”; a condition that tells them apart may be missing. Identical values can stand only once. Some compounds were tested as several samples or in several runs, with calls that do not always agree. Activity calls are given as the source filed them. Rule for the calls: active = hit-call score of the fitted dose curve at least 0.9, where 1 is the maximum; inactive = score below 0.9.

Key:
[1] = read-out: Human Leukocyte Antigen - DR isotype (HLADR), HLA-DRA (gene 3122); test: BSK_BE3C_HLADR: BioMAP Diversity Plus: BE3C Assay for Human Leukocyte Antigen - DR isotype (HLADR) Biomarker Activity (AID 2283032); settings: primary human bronchial epithelial cells; actives raise or lower the signal
Method in brief: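 Chemicals are dosed onto BE3C bronchial epithelial cultures of human origin and left 24 h. HLA-DR is then measured by ELISA, and the endpoint is fitted in both directions using DMSO as the activity baseline.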

[2] = read-out: Vascular cell adhesion molecule 1 (VCAM1), VCAM1 (gene 7412); test: BSK_4H_VCAM1: BioMAP Diversity Plus: 4H Assay for Vascular cell adhesion molecule 1 (VCAM1) Biomarker Activity (AID 2283033); settings: primary human endothelial cells (HUVEC); actives raise or lower the signal
Method in brief: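 Chemicals are added to primary human umbilical vein endothelial cells. After 24 h, VCAM-1 levels are measured by ELISA. Values come from bidirectional fitting referenced to DMSO.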

[3] = read-out: Interferon-gamma inducible Protein 10 (IP10), CXCL10 (gene 3627); test: BSK_BE3C_IP10: BioMAP Diversity Plus: BE3C Assay for Interferon-gamma inducible Protein 10 (IP10) Biomarker Activity (AID 2283034); settings: primary human bronchial epithelial cells; actives raise or lower the signal
Method in brief: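 IP-10 quantified by ELISA serves as the endpoint. Cells: primary human bronchial epithelium, read 24 h after compound addition. Activity is derived by bidirectional fitting with DMSO as negative control.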

[4] = read-out: Monokine induced gamma interferon (MIG), CXCL9 (gene 4283); test: BSK_BE3C_MIG: BioMAP Diversity Plus: BE3C Assay for Monokine induced gamma interferon (MIG) Biomarker Activity (AID 2283035); settings: primary human bronchial epithelial cells; actives raise or lower the signal
Method in brief: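 hu bronchial epithelial 1° cells, 24 h cpd; MIG by ELISA; bidirectional fit, DMSO = baseline.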

[5] = read-out: Transforming growth factor beta 1 (TGFb1), TGFB1 (gene 7040); test: BSK_BE3C_TGFb1: BioMAP Diversity Plus: BE3C Assay for Transforming growth factor beta 1 (TGFb1) Biomarker Activity (AID 2283036;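 note: TGF-b1 protein level measured by ELISA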); settings: primary human bronchial epithelial cells; actives raise or lower the signal
Method in brief: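 Bronchial epithelial primary cells are treated with test chemical, then TGF-b1 is quantified by ELISA after 24 hours. Values derive from bidirectional fitting against DMSO, with cytotoxicity checked by SRB staining in parallel cultures.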

[6] = read-out: Plasminogen activator inhibitor-1 (PAI1), SERPINE1 (gene 5054); test: BSK_BE3C_PAI1: BioMAP Diversity Plus: BE3C Assay for Plasminogen activator inhibitor-1 (PAI1) Biomarker Activity (AID 2283037); settings: primary human bronchial epithelial cells; actives raise or lower the signal
Method in brief: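 Values derive from bidirectional fitting against DMSO baseline of PAI-1 levels, measured by ELISA in human bronchial epithelial cells 24 h after compound addition.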

[7] = read-out: urokinase plasminogen activator (uPA), PLAU (gene 5328); test: BSK_BE3C_uPA: BioMAP Diversity Plus: BE3C Assay for urokinase plasminogen activator (uPA) Biomarker Activity (AID 2283038); settings: primary human bronchial epithelial cells; actives raise or lower the signal
Method in brief: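 Using confluent primary human lung bronchial epithelial cultures, we dosed chemicals, waited 24 h, then ran a uPA ELISA, fitting bidirectionally against DMSO.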

[8] = read-out: Interleukin-6 (IL6), IL6 (gene 3569); test: BSK_CASM3C_IL6: BioMAP Diversity Plus: CASM3C Assay for Interleukin-6 (IL6) Biomarker Activity for (AID 2283040); settings: primary human coronary artery smooth muscle cells; actives raise or lower the signal
[9] = read-out: Tissue plasminogen activator (tPA), PLAT (gene 5327); test: BSK_BE3C_tPA: BioMAP Diversity Plus: BE3C Assay for Tissue plasminogen activator (tPA) Biomarker Activity (AID 2283041); settings: primary human bronchial epithelial cells; actives raise or lower the signal
Method in brief: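 Gain- or loss-of-signal in tPA, measured by ELISA, derived by bidirectional fitting against DMSO. Cells: human primary bronchial epithelial; read at 24 h after chemical dosing.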

[10] = read-out: Interleukin-8 (IL8), CXCL8 (gene 3576); test: BSK_CASM3C_IL8: BioMAP Diversity Plus: CASM3C Assay for Interleukin-8 (IL8) Biomarker Activity (AID 2283042); settings: primary human coronary artery smooth muscle cells; actives raise or lower the signal;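 note: IL-8 protein level quantified by ELISA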
[11] = read-out: Human Leukocyte Antigen - DR isotype (HLADR), HLA-DRA (gene 3122); test: BSK_CASM3C_HLADR: BioMAP Diversity Plus: CASM3C Assay for Human Leukocyte Antigen - DR isotype (HLADR) Biomarker Activity (AID 2283043); settings: primary human coronary artery smooth muscle cells; actives raise or lower the signal;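 note: cell-surface HLA-DR protein level quantified by ELISA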
[12] = read-out: Macrophage colony-stimulating factor (MCSF), CSF1 (gene 1435); test: BSK_CASM3C_MCSF: BioMAP Diversity Plus: CASM3C Assay for Macrophage colony-stimulating factor (MCSF) Biomarker Activity (AID 2283044); settings: primary human coronary artery smooth muscle cells; actives raise or lower the signal;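 note: M-CSF protein amount quantified by ELISA after 24 h exposure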
[13] = read-out: Low-density lipoprotein receptor (LDLR), LDLR (gene 3949); test: BSK_CASM3C_LDLR: BioMAP Diversity Plus: CASM3C Assay for Low-density lipoprotein receptor (LDLR) Biomarker Activity (AID 2283045); settings: primary human coronary artery smooth muscle cells; actives raise or lower the signal;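 note: LDLR protein level on the cell surface quantified by ELISA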
[14] = BSK_CASM3C_Proliferation: Cell Proliferation Assessment in the BioMAP Diversity Plus: CASM3C Assay (AID 2283047); settings: primary human coronary artery smooth muscle cells;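 note: sulforhodamine B total protein stain as relative cell number at 560 nm; sub-confluent cells exposed 48 h before staining; fitted both ways against DMSO so gain or loss of cell number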
[15] = read-out: Monokine induced gamma interferon (MIG), CXCL9 (gene 4283); test: BSK_CASM3C_MIG: BioMAP Diversity Plus: CASM3C Assay for Monokine induced gamma interferon (MIG) Biomarker Activity (AID 2283048); settings: primary human coronary artery smooth muscle cells; actives raise or lower the signal;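 note: MIG protein level measured by ELISA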
[16] = read-out: serum amyloid A (SAA), SAA1 (gene 6288); test: BSK_CASM3C_SAA: BioMAP Diversity Plus: CASM3C Assay for serum amyloid A (SAA) Biomarker Activity (AID 2283049); settings: primary human coronary artery smooth muscle cells; actives raise or lower the signal;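 note: SAA protein level quantified by ELISA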
[17] = BSK_CASM3C_SRB: Viability Assessment in the BioMAP Diversity Plus: CASM3C Assay (AID 2283050); settings: primary human coronary artery smooth muscle cells;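 note: total protein by SRB staining as cytotoxicity measure in parallel cultures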
[18] = read-out: Thrombomodulin, THBD (gene 7056); test: BSK_CASM3C_Thrombomodulin: BioMAP Diversity Plus: CASM3C Assay for Thrombomodulin Biomarker Activity (AID 2283051); settings: primary human coronary artery smooth muscle cells; actives raise or lower the signal;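 note: thrombomodulin protein level measured by ELISA 24 h after dosing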
[19] = read-out: Monocyte Chemoattractant Protein-1 (MCP1), CCL2 (gene 6347); test: BSK_CASM3C_MCP1: BioMAP Diversity Plus: CASM3C Assay for Monocyte Chemoattractant Protein-1 (MCP1) Biomarker Activity (AID 2283046); settings: primary human coronary artery smooth muscle cells; actives raise or lower the signal;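 note: MCP-1 level quantified by ELISA 24 h after dosing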
[20] = read-out: Urokinase-type plasminogen activator receptor (uPAR), PLAUR (gene 5329); test: BSK_BE3C_uPAR: BioMAP Diversity Plus: BE3C Assay for Urokinase-type plasminogen activator receptor (uPAR) Biomarker Activity (AID 2283039); settings: primary human bronchial epithelial cells; actives raise or lower the signal
Method in brief: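 Steps: dose human primary bronchial epithelial cells, incubate 24 h, measure uPAR by ELISA, then fit gain- or loss-of-signal response bidirectionally relative to DMSO.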

Measured: AC50

NC(=NCCCCCCN=C(N)/N=C(\N)Nc1ccc(Cl)cc1)/N=C(\N)Nc1ccc(Cl)cc1
active: [1] 3.83 µM | [2] 5.68 µM | [3] 4.26 µM | [4] 11.9 µM | [6] 1.46 µM | [7] 3.31 µM | [8] 7.19 µM | [9] 1.37 µM | [10] 9.32 µM | [11] 6.06 µM | [12] 7.55 µM | [13] 5.55 µM | [14] 4.91 µM | [15] 13.2 µM | [16] 5.67 µM | [17] 4.9 µM | [18] 4.64 µM
inactive: [5]

CC(=O)Nc1ccc(O)cc1
not listed: [20]
inactive: all other assays above

O=C(CCCN1CCC(O)(c2ccc(Cl)cc2)CC1)c1ccc(F)cc1
active: [2] 20 µM | [13] 9.2 µM | [14] 20 µM
not listed: [20]
inactive: all other assays above

O=C(O)CCC(F)(F)C(F)(F)C(F)(F)C(F)(F)C(F)(F)F
not listed: [5] | [20]
inactive: all other assays above

O=C(O)C(F)(F)OC(F)(F)C(F)(F)OC(F)(F)C(F)(F)OC(F)(F)C(F)(F)C(F)(F)C(F)(F)F
inactive: [8] | [10] | [11] | [12] | [19] | [15] | [16] | [18]
active: [1] 3.73 µM and 3.7 µM | [2] 48.4 µM and 50.2 µM | [3] 4.85 µM and 4.88 µM | [4] 4.58 µM and 4.77 µM | [6] 4.78 µM and 4.58 µM | [7] 3.94 µM and 3.9 µM | [9] 4.98 µM and 4.8 µM | [12] 48.1 µM | [13] 46.1 µM and 55.2 µM | [14] 51.1 µM and 56.6 µM | [16] 43.5 µM | [17] 55.1 µM and 45.3 µM

Oc1c(Cl)cc(Cl)cc1Sc1cc(Cl)cc(Cl)c1O
active: [1] 3.56 µM and 3.35 µM | [2] 12.8 µM | [3] 4.76 µM | [4] 6.66 µM and 7.75 µM | [6] 4.59 µM | [7] 5.33 µM and 5.44 µM | [20] 1.8 µM and 1.83 µM | [9] 4.32 µM and 3.03 µM | [11] 9.1 µM and 7.2 µM | [12] 12.6 µM and 11.8 µM | [14] 15.8 µM and 12.1 µM | [15] 20.2 µM and 26.6 µM | [16] 20 µM | [17] 17.1 µM | [18] 12.8 µM and 12.6 µM
inactive: [8] | [10] | [13] | [19] | [16]
